D2 ag-1 – human D2 receptor agonism in beta-arrestin assay; P14416; activation, % (concentration not given with the values); 0.084% of 360,000 active; DiscoveRx PathHunter D2 beta-arrestin, luminescence, 90 min; 100% = 57 uM dopamine signal; in the data active = activation above about 40%; inconclusive = between about 15% and that limit
Target sequence (P14416 whole entry, looked up): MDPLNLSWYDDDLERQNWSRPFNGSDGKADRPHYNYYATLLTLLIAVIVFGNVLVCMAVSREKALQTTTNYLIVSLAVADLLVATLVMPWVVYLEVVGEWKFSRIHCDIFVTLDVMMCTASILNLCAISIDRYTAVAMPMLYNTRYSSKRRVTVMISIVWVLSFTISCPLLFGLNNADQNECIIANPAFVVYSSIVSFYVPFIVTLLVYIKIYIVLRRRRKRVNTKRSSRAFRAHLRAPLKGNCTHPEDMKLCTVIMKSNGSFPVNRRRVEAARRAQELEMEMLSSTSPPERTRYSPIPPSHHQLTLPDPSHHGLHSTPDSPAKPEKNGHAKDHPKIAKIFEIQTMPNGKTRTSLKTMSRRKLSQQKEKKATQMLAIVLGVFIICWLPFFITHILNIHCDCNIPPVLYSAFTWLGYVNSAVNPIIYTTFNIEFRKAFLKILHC
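DiscoveRx PathHunter D2 beta-arrestin cells (2,100/well) attached overnight, then compound-stimulated 90 min at 37 C in HBSS/10 mM HEPES/0.1% Tween-20 buffer; beta-galactosidase complementation read by luminescence after 1 h at ambient temperature. Dopamine 57 uM final (EC100) as control.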
D2 PAM-1 – D2 dopamine receptor (human) potentiation; HEK293 T-REx D2, calcium flux, EC20 dopamine potentiation; 0.34% of 340,000 active; potentiation, % at 10 µM; P14416;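 active = potentiation over 3 SD above the plate norm, cut at about 30% in these data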
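Potentiation of an EC20 dopamine calcium response measured kinetically over 180 s, after a preceding 180 s compound-only read flagging agonists. Cells: inducible Hek293 Trex D2 line, 4000/well, cultured overnight at 30 C before dye loading.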
D2 PAM-2 – potentiates the human D2 dopamine receptor allosterically; P14416; DiscoveRx D2 beta-arrestin cells, luminescence, 90 min; 100% = 57 uM dopamine signal; potentiation, % (test concentration not listed); 0.23% of 360,000 active; AID 624464; in the data active = potentiation above about 50%; inconclusive = mostly about 30% to 49%
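PathHunter D2 cells, attached overnight at 37 deg C, received compound in DMSO plus dopamine at EC20 (50 nM final) for 90 min at 37 deg C. Beta-arrestin recruitment was read as luminescence after 1 h with detection reagent at ambient temperature.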
D2 antagonist – antagonists of human D2 dopamine receptor | P14416 | HEK293 TREx D2 cells, calcium flux, dopamine EC80 | inhibition, % at 10 µM | 2% of 340,000 active | AID 485344; in the data active = inhibition above about 30%; inactive = below that, where a call was filed
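Measurement of antagonist activity uses fluorescent calcium dye in inducible HEK293 T-REx D2 cells: 10 s baseline, compound addition with 180 s read, EC80 dopamine addition with a further 180 s read.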
D2 ag-2 – agonists of human D2 dopamine receptor. P14416. HEK293 T-REx D2 cells, calcium flux agonist mode. activation, % at 2 µM. 0.53% of 340,000 active;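 active = activation over 3 SD above normal in the single-dose calcium agonist read, cut at about 30% in these data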
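HEK293 Trex D2 cells, tetracycline-induced, o/n 30 C 5% CO2; no-wash Ca dye, RT 30–90 min; 10-cycle baseline, 23 nl cpd added, kinetic Ca read 180 s; agonist hits = positive Ca response.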
Each line names hits and unclear results; the compound was inactive in the other large screens. Most compounds without a hit are left out; they make up all but 2.4% or so of the library.

CCc1ccc(NC(=O)CSc2nccn2C2CCCC2)cc1	none (no result: D2 ag-1, D2 PAM-2, D2 antagonist)
COc1ccc(C(=O)N=c2sc3cc(Cl)ccc3n2C)cc1	none (no result: D2 ag-1, D2 PAM-2, D2 antagonist)
Cc1cc(C)n(C(=O)CNc2ccccc2Cl)n1	D2 antagonist 32.2
O=C(CSc1nnc(-c2cccnc2)n1Cc1ccccc1)NCc1ccccc1	D2 antagonist 35
COCCNC(=O)/C(C#N)=C/c1cc(C(C)C)c(OC)cc1C	none
Cc1ccn(CCSCC(=O)O)n1	none
COc1ccc(C(N)c2csc(Nc3ccc(C(=O)NCCCO)cn3)n2)cc1 (stereo not drawn)	none (no result: D2 PAM-1, D2 antagonist, D2 ag-2)
COc1ccccc1C(=O)N1CCC(N2CCN(c3ccccc3OC)CC2)CC1	D2 antagonist 37.7
Cn1cc(C(=O)NC2CCCCCC2)c(=O)c2cc(S(=O)(=O)N3CCCC3)ccc21	none
CCOC(=O)C1=C[C@@H](c2ccccc2)N(S(=O)(=O)c2ccc(C)cc2)[C@H]1c1ccccc1Cl	none (no result: D2 PAM-1, D2 antagonist, D2 ag-2)
Cc1ccc(CNC(=O)c2ccc3c(c2)CCN3S(=O)(=O)c2ccc(Br)cc2)cc1	none (no result: D2 ag-1, D2 PAM-2, D2 antagonist)
O=C(Nc1ccccc1N1CCN(C(=O)c2ccccc2)CC1)c1cc2ccccc2o1	D2 antagonist 63
O=C1NC2(CCOc3ccccc32)C(=O)N1CC(=O)N(Cc1ccccc1)C1CCS(=O)(=O)C1 (stereo not drawn)	D2 antagonist 40
Cc1cc2oc(C(=O)Nc3ccc(S(=O)(=O)Nc4nccs4)cc3)cc(=O)c2cc1Cl	D2 antagonist 33.8
Cn1c(CN2CCCCC2)nc2cc(NC(=O)c3cccc(Br)c3)ccc21	none
CC(C)(C)OC(=O)N1CCC(c2c(C(=O)NCC3CCN(C4CCCC4)C3)cnn2-c2ccccc2Cl)CC1 (stereo not drawn)	D2 antagonist 46
CSc1cccc(NC(=S)NCCCN2CCN(c3ccc(F)cc3)CC2)c1	D2 antagonist 43
CCC(C)COC(c1ccccc1)(c1ccccc1)C(Oc1nc(C)cc(C)n1)C(=O)O (stereo not drawn)	none
Cc1cc(OCC(=O)O/N=C(\N)Cc2cccs2)ccc1Br	D2 antagonist 48.7
Cn1cnc2cc(NC(=O)c3cccs3)ccc21	none (no result: D2 antagonist, D2 ag-2)
CC1(C)C(=O)NCCN1C(=O)CCC(=O)O	D2 PAM-1 33
Cc1c(CC(=O)N[C@@H](C)C(=O)O)c(=O)oc2cc3c(cc12)CCC(C)(C)O3	D2 antagonist 36.3
CCN(CC)C(=O)c1sc2c(c1C)c(=O)n(CCc1ccccc1)c(=O)n2Cc1ccc(C)cc1	none (no result: D2 ag-1, D2 PAM-2, D2 antagonist)
C/C(=N\NC(=O)CC#N)c1ccc(Oc2ccccc2)cc1	D2 PAM-1 38.5
Cc1ccc2nc3c(cc(C(=O)NCC4CCCO4)c(=N)n3C(C)C)c(=O)n2c1 (stereo not drawn)	none (no result: D2 ag-1, D2 PAM-2, D2 antagonist)
Cc1ccc(C2CC2/C(=N/O)c2ccc(F)cc2)cc1 (stereo not drawn)	D2 antagonist 33.6
CCN1CCN(C(=O)c2cc3c(s2)-c2ccccc2S(=O)(=O)C3)CC1	D2 antagonist 45
C=CCOc1ccc(/C=C/C(=O)OCC(=O)NCC2CCCCC2)cc1	none
CCc1cccc(NC(=O)c2oc3ccc4c(c3c2C)C(=O)CC(C)(C)O4)c1	none (no result: D2 ag-1, D2 PAM-2, D2 antagonist)
Cc1ccc(CN2C(=O)c3ccccc3CC2(C)C(=O)NC2CCCCC2)cc1 (stereo not drawn)	none (no result: D2 ag-1, D2 PAM-2, D2 antagonist, D2 ag-2)
O=C(N/N=C/c1cccs1)c1c[nH]c2ccccc12	D2 antagonist 33
O=S(=O)(c1ccc(Cl)cc1)c1nc(-c2cccc(Br)c2)oc1NCc1ccccc1	none (no result: D2 ag-1, D2 PAM-2, D2 antagonist)
Cc1cc(C)n(CCOc2nonc2N)n1	D2 antagonist 34
Nc1cc(-c2ccccc2)ccc1O	D2 ag-1 inconclusive, D2 PAM-2 98
O=C(COC(=O)C1C2CC3OC(=O)C1C3C2)Nc1ccccc1 (stereo not drawn)	D2 antagonist 69
Cc1cccc(OCc2nc(C#N)c(NCc3ccccc3Cl)o2)c1	none (no result: D2 ag-1, D2 PAM-2, D2 antagonist)
O=C1OC2(c3ccccc31)c1cc(I)c(O)c(I)c1Oc1c2cc(I)c(O)c1I	D2 antagonist 53, D2 ag-2 105 (no result: D2 ag-1, D2 PAM-2)
O=C(NC1CCCCCCC1)c1cccnc1	none
Cc1c(-c2nnc(SCC(=O)Nc3ccccc3F)o2)nnn1-c1ccc(F)cc1	none (no result: D2 ag-1, D2 PAM-2, D2 antagonist)
COc1cc(C)c(CN2CCC(Cc3ccccc3)CC2)cc1C	none (no result: D2 antagonist, D2 ag-2)
O=C(Nc1ccccc1)/C(=C/c1ccc(O)cc1)NC(=O)c1ccco1	none
CCOc1ccc(C(=O)NNC(=O)CN2C(=O)NC3(CCCC3)C2=O)cc1	D2 antagonist 42.1
Cc1ccc(C(=O)Nc2ccccc2)cc1S(=O)(=O)N1CCN(C)CC1	D2 antagonist 35
COc1cccc(/C=N/NC(=O)c2cc3c(OC)ccc(OC)c3[nH]2)c1O	D2 PAM-2 52
CC(=O)N1CCC(C(=O)NCCOc2cccc(C)c2)CC1	D2 antagonist 35
COc1cc(/C=C2\SC(=S)N(CCCCC(=O)O)C2=O)ccc1OS(=O)(=O)c1ccc(C)cc1	D2 PAM-2 inconclusive, D2 antagonist 32
COc1ccccc1C(C)NCC(=O)NCC(=O)Nc1ccc(F)c(F)c1F (stereo not drawn)	none
COc1cc2cc(CNc3ccccc3)c(=O)n(CC(=O)Nc3ccccc3)c2cc1OC	none (no result: D2 ag-1, D2 PAM-2, D2 antagonist)
Cc1ccsc1/C=N/NC(=O)c1nnn(-c2nonc2N)c1-c1ccc2c(c1)OCO2	none
O=C1/C(=C\c2cccc(O)c2O)SC(=S)N1Cc1ccccc1	none (no result: D2 antagonist, D2 ag-2)
O=C(CCN1CCN(c2ccc([N+](=O)[O-])cc2)CC1)c1ccc(Cl)cc1	D2 antagonist 33.8
COc1ccc(OCC(=O)Nc2ccc(NC(=O)c3cccs3)cc2)cc1	D2 PAM-1 32.5
CCCN1CCC(=O)N(CCSc2ccccc2)CC1	none
O=C(N/N=C/c1c(O)ccc2ccccc12)c1cccnc1	none
Cc1c(Cl)cccc1NC(=O)c1cc2sccc2n1Cc1ccc(F)cc1	none (no result: D2 ag-1, D2 PAM-2, D2 antagonist)
COc1ccc(-c2onc(C)c2C)cc1S(=O)(=O)NCC1CCN(Cc2cc(C)ccc2C)CC1	none (no result: D2 ag-1, D2 PAM-2, D2 antagonist)
COc1cc(/C=N/N2C(=O)CSC2=S)cc(Br)c1O	D2 antagonist 44
CSc1nc(C)cc(/C=C\c2ccccc2)c1C#N	D2 PAM-1 41
CC(C)c1cccc(C(C)C)c1OC(=O)[C@H]1OC(C(C)(C)C)=C[C@@H]1c1ccccc1	none
COc1ccc2nc(SCC(=O)c3c(C)[nH]c4ccccc34)nc(C)c2c1	none (no result: D2 ag-1, D2 PAM-2, D2 antagonist)
O=C(OCC(=O)N1CCCCC1)c1c[nH]c2ccccc12	D2 PAM-1 68
CCOc1ccc(S(=O)(=O)Nc2ccc(OC)c(Cl)c2)c2cccnc12	none (no result: D2 ag-1, D2 PAM-1, D2 PAM-2, D2 antagonist)
O=C(COc1ccccc1Cl)Nc1ccccc1C(=O)Nc1cccc(C(=O)O)c1	D2 antagonist 31
